Assay outcomes (PubChem)
Env fusion inh: HIV envelope-mediated fusion inhibition. inhibition, % at 12.3 µM. HeLa-JRFL Env/CEM21 cell fusion, luciferase. 360,000 tested, 1.1% active. AID 651610;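 active means mean replicate inhibition score of at least 50 and every replicate individually at or above 50; inconclusive means only one of the two criteria met; inactive means mean below 50 and not all replicates reaching 50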;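 further: 0% = plate neutral controls and 100% = maraviroc near 300 nM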
CFTR F508del cor: CFTR F508del correction in bronchial cells. CFBE cells, YFP halide quenching; stimulated with forskolin plus potentiator P3; % fluorescence drop versus neutral controls. activity (quench increase), % at 7.58 µM. 350,000 tested, 0.36% active;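 active means mean added fluorescence quench of at least 8% versus neutral control, with both replicates also reaching 8%; inconclusive means only one of the mean or replicate conditions met; inactive means mean below 8% and not both replicates reaching 8%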;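 further: cells transiently co-express mutant CFTR-F508del with the halide-sensitive YFP; corrector assay measuring rescue of mutant channel to the surface after 24 h compound exposure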
PglD DTNB: PglD (C. jejuni) enzyme inhibition. purified PglD enzyme, DTNB colorimetric CoA detection. AID 602405. 360,000 tested, 0.098% active. inhibition, % at 12.5 µM; in the data active means inhibition above about 16%, passing the limit was not always enough; inconclusive means no clear call, values can overlap the other calls
ALR H2O2 inh: blocks human ALR sulfhydryl oxidase activity; P55789; purified ALR, DTT oxidation, H2O2 HRP-luminol luminescence; inhibition, % (concentration not given with the values); 290,000 tested, 3.8% active;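 active means mean replicate inhibition above about 79%, with every replicate also reaching it, limit read from the data; inconclusive means only one of the two criteria met; inactive means mean below limit and not every replicate reaching it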
Target sequence (P55789 whole entry, looked up): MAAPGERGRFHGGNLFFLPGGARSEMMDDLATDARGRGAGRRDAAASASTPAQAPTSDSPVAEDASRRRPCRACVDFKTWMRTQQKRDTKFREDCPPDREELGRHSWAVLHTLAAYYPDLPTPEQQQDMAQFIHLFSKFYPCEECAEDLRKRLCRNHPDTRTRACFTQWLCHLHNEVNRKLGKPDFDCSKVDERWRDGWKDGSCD
NSD2 inh: blocks human histone methyltransferase NSD2; NSD2 peptide methylation, AlphaScreen, 120 min; inhibition, % at 12.5 µM; 310,000 tested, 0.54% active; in the data active means inhibition above about 50%
CASP6 VEID inh: blocks human caspase-6 cleavage activity | purified caspase-6, Z-VEID-R110 cleavage fluorescence | inhibition, % at 12.5 µM | 350,000 tested, 0.53% active | AID 686996;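 active means mean inhibition across replicates at least about 35%, with every replicate also reaching that limit, limit read from the data; inconclusive means only one of the two criteria met; inactive means neither criterion met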;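 further: 0% = median of neutral control wells and 100% = no fluorescence left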
Target sequence (P55212 24-179 limits assumed): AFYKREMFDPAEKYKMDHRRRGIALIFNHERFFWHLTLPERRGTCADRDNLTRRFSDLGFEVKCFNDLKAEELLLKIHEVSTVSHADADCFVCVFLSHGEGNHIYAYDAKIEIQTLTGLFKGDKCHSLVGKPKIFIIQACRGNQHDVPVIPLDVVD
Target sequence (P55212 194-293 limits assumed): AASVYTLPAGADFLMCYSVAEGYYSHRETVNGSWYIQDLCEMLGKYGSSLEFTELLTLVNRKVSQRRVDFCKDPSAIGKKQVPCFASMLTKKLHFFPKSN
* = called active by the depositor; ? = inconclusive; · = no result shown; [ ] = another dose, or the depositor's remark. In the library only some 4.1% were active in any assay of this set; here they are far more common.

SMILES | Env fusion inh | CFTR F508del cor | PglD DTNB | ALR H2O2 inh | NSD2 inh | CASP6 VEID inh
CCN1CCN(Cc2ccc(NC(=O)Nc3ccc(SC)cc3)cc2)CC1 | · | · | 3 | 96* | 3 | ·
O=[N+]([O-])c1cc(S(=O)(=O)C(F)(F)F)ccc1Sc1nc2ccccc2s1 | · | · | -12 | 98* | · | ·
O=C(O)/C=C/c1ccc([N+](=O)[O-])o1 | -1 | 2 | · | -19 | 41 | 61*
O=C(CSc1nc(=O)n(CCCN2CCOCC2)c2c1CCC2)Nc1ccc(F)cc1 | -14 | 1 | 8 | 98* | 0 | -1
C[C@H](CO)N1C[C@H](C)[C@@H](CN(C)C)Oc2cc(C3=CCCCC3)ccc2S1(=O)=O | 16[16.7 µM] | -4 | · | · | · | ·
COC(=O)c1cc(CN2CCN(c3ccccc3)CC2)ccc1O | -5 | -1 | 5 | 98* | 4 | -1
CC(=O)N1CCN(c2ccc(NCc3ccccc3)cc2)CC1 | -62 | · | · | 99* | -1 | ·
O=C(C[C@@H]1CC[C@H]2[C@@H](COC[C@@H](O)CN2C(=O)Nc2ccc3c(c2)OCO3)O1)N1CCN(c2ccccc2)CC1 | · | 4 | -2 | · | · | -1
Cc1nc(N2[C@H](CO)[C@H](c3ccccc3)[C@H]2CNCC2CCCC2)sc1C | · | 4 | · | · | · | 1
O=C(Cc1cccc2ccccc12)NCC(=O)N1CCN(Cc2cccc(C(F)(F)F)c2)CC1 | · | 0 | · | · | 0 | -9
COc1cc(C(c2sc3nc(C)nn3c2O)N2CCN(c3ccccc3)CC2)cc(OC)c1OC (stereo not given) | -11 | 8.5* | -6 | · | · | -2
COc1ccc(C(=O)Nc2ccc3c(c2)OC[C@@H](C)N(Cc2cocn2)C[C@@H](C)[C@@H](OC)CN(C)C3=O)cc1 | 3[16.7 µM] | -1 | -2 | · | · | -1
Cc1ccc(N2C(=O)c3sc4nnc(C)c(=O)n4c3C2=O)cc1 | · | 1 | -1 | 98* | 1 | 3
CO[C@H]1CN(C)C(=O)c2cc(NS(C)(=O)=O)ccc2OC[C@H](C)N(C(=O)CN(C)C)C[C@@H]1C | 12[16.7 µM] | -2 | 0 | · | · | -25
CO[C@@H]1CN(C)C(=O)c2cc(NS(C)(=O)=O)ccc2OC[C@@H](C)N(C(=O)C2CCCCC2)C[C@@H]1C | · | -2 | 0 | · | · | -1
COC(=O)C[C@H]1CC[C@H]2[C@@H](COc3ccc(NS(C)(=O)=O)cc3C(=O)N2C)O1 | · | 0 | · | · | · | 0
COc1ccccc1C#Cc1ccc2c(c1)[C@@H]1[C@@H](CCN1S(=O)(=O)c1ccc(F)cc1)[C@@H](CO)N2 | · | 0 | · | · | · | 1
COc1ccc(-n2nnnc2S(=O)(=O)CC(=O)N2CCCCC2)cc1 | -66 | -6 | 4 | 98* | · | 2
COc1ccc(NC(=O)Nc2ccc3c(c2)C(=O)N([C@@H](C)CO)C[C@H](C)[C@H](CN(C)Cc2ccncc2)OCCCC[C@H](C)O3)cc1 | 88*[16.7 µM] | -2 | 2 | · | · | 5
COc1cccc(-c2nc(CS(=O)(=O)CC(=O)NCCc3ccc(C)cc3)c(C)o2)c1 | 2 | 1 | 3 | -32 | 2 | -2
OC[C@H]1[C@H](c2ccc(Br)cc2)[C@H]2CN(Cc3cncnc3)CCCCN21 | · | 2 | 4 | · | · | 2
CC(C)c1ccc(NC(=O)c2ccccc2NC(=O)C2CC=CCC2C(=O)O)cc1 (stereo not given) | -28 | 1 | -3 | 13 | -1 | 3
COc1ccc(F)cc1C1=CC(=O)C[C@H](c2ccc3c(c2)OCO3)C1 | · | -2 | -3 | 2 | · | 52*
CC1C/C(=N/NC(=O)c2cccc(F)c2)c2ccc(O)cc2C1 (stereo not given) | -33 | · | · | 99* | 2 | ·
C#Cc1ccc(C(=O)Nc2ccc(N3CCC(C)CC3)c(C(N)=O)c2)cc1 | 32 | 16* | · | -3 | -4 | 1
SMILES | Env fusion inh | CFTR F508del cor | PglD DTNB | ALR H2O2 inh | NSD2 inh | CASP6 VEID inh
Nc1n[nH]c(N)c1N=Nc1ccccc1F | 4 | -1 | 4 | 18 | 15 | 1
Cc1cc(NS(=O)(=O)c2ccc(Nc3nc(-c4sc(N)nc4C)cs3)cc2)no1 | · | · | -5 | 99* | · | ·
Cc1ccc(/C=C2/SC(=S)N(CCCC(=O)Nc3ccc(O)cc3)C2=O)cc1 | 55* | -1 | · | · | 7 | -2
CCN(C(=O)COC(=O)CNC(=O)c1ccc(C)cc1)c1c(N)n(Cc2ccccc2)c(=O)[nH]c1=O | · | 2 | 3 | -3 | 122* | 4
COc1cc2c(cc1OC)/C(=C/C(=O)c1ccc(F)cc1)NCC2 | -6 | 1 | -2 | 73 | 11 | 44*
C[C@H](CO)N1C[C@H](C)[C@@H](CN(C)C(=O)CC2CC2)Oc2cc(C#CC(C)(C)O)ccc2S1(=O)=O | -10[16.7 µM] | -2 | -1 | · | · | 0
O=C(c1ccc(CS(=O)Cc2ccccc2Cl)o1)N1CCN(c2cccc(Cl)c2)CC1 (stereo not given) | 23 | 1 | 1 | 99* | 2 | 5
COc1cccc(S(=O)(=O)N(C)C[C@H]2Oc3cc(C#CCC(C)C)ccc3S(=O)(=O)N([C@@H](C)CO)C[C@@H]2C)c1 | 42[16.7 µM] | -3 | 4 | · | · | 2
